Experimental data published in PubChem BioAssay (NCATS).
Records with an inconclusive call do not appear. The source made the active and inactive calls. Calls follow the shape of the dose curve; as a rule, active = well fitted curve in the direction sought with a large enough effect; inconclusive = small, poorly fitted or top-dose-only effect, or another doubt; inactive = no such curve, though single readings can be large; an effect the other way counts as inactive or inconclusive.

Tests used:
[1] = Cellular Toxicity (caspase-3) Renal Proximal Tubule (AID 667); conditions: renal proximal tubule cells; at 91.7 µM (top of the series), primary cells freshly taken from rat, solvent-only wells 0%, staurosporine 100% unless noted;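 also: cells exposed to compound for 16 hours at 37 °C before detection; 0% = DMSO basal and 100% = 10 µM staurosporine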
Procedure, shortened: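 AC50 derived by standard Hill fit of concentration-response data, normalized between DMSO basal and 10 uM staurosporine as 100% stimulation. Cells: primary rat kidney proximal tubule, 16 h treatment at 37 °C.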

[2] = biological target: Cytochrome P450 3A4 (Homo sapiens) (UniProt P08684); experiment: qHTS Assay for Inhibitors and Substrates of Cytochrome P450 3A4 (AID 884); also: % is scaled to controls: 0 for no effect and ±100 for the full control effect; nearly all actives have a fitted effect of over 50% in size
Procedure, shortened: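 20 nM human CYP3A4 with 25 uM Luciferin-PPXE (at KM) in 200 mM KPO4, preincubated 10 min with compound; NADPH regeneration started a 60 min RT reaction. Luciferin detected by luminescence, normalized to 57 uM ketoconazole as full inhibition.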

[3] = Cell Viability - LYMP2-001 (AID 921);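 also: 0% = DMSO only and full inhibition = tetraoctylammonium bromide control wells; nearly all actives have a fitted effect of over 70% in size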
Procedure, shortened: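 Steps: seed 2500 lymphoblastoid cells/well; 5 hr, 37 C; add compound; 24 hr, 37 C; CellTiter-Glo reagent, 30 min room temperature; read luminescence. Concentration-response modeled by Hill equation for AC50.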

[4] = MultiTox-Fluor Cytotoxicity Assay - LYMP1-001 - Dead Cells (AID 946);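 also: 0% = DMSO and 100% = tetraoctylammonium bromide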
Procedure, shortened: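 In this qHTS, 15 uM tetraoctylammonium bromide defined 100% and DMSO defined basal activity. Lymphoblastoid cells (LYMP1-001, 2500 per well) received compound for 16 hr at 37 C before a fluorogenic dead-cell substrate readout at 485/520 nm.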

[5] = MultiTox-Fluor Cytotoxicity Assay - LYMP1-001 - Live Cells (AID 947);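 also: 0% = DMSO only and full inhibition = tetraoctylammonium bromide control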
[6] = Cell Viability - LYMP1-002 - Assay at 16 hr (AID 948);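 also: 0% = DMSO alone and full effect = 92 µM tetraoctylammonium bromide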
Procedure, shortened: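 Seed 2500 LYMP1-002 cells per well in complete medium and hold 5 hr at 37 C. Add compound across a concentration series and incubate 16 hr at 37 C. Add CellTiter-Glo, wait 30 min at room temperature, read luminescence.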

[7] = MultiTox-Fluor Cytotoxicity Assay - LYMP1-002 - Live Cells (AID 955);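 also: cells exposed to compound for 16 hours; % is scaled to controls: 0 for no effect and ±100 for the full control effect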
Procedure, shortened: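 Human lymphoblastoid LYMP1-002 cells, 2500/well, treated 16 h at 37 C in complete medium. Live-cell protease activity via GF-AFC fluorescence (Ex/Em 405/510) after 60 min reagent incubation; AC50 from Hill fits.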

[8] = MultiTox-Fluor Cytotoxicity Assay - LYMP1-002 - Dead Cells (AID 960);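 also: cells exposed to compound for 16 h at 37 °C; 0% = DMSO and 100% = tetraoctylammonium bromide; nearly all actives have a fitted effect of over 60% in size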
Procedure, shortened: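 Human lymphoblastoid LYMP1-002 cells, 2500/well, treated 16 h at 37 C; dead-cell protease cleavage of bis-AAF-R110 read by fluorescence (485/520); normalized to DMSO and 15 uM tetraoctylammonium bromide; AC50 from Hill fit.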

[9] = MultiTox-Fluor Cytotoxicity Assay - LYMP1-003 - Dead Cells (AID 961);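 also: cells exposed to compound for 16 h at 37 °C; 0% = DMSO and 100% = tetraoctylammonium bromide; nearly all actives have a fitted effect of over 70% in size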
Procedure, shortened: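 Acute toxicity is scored as increased dead-cell protease activity in human lymphoblastoid LYMP1-003 cells after 16 h compound exposure in complete culture medium. Activity is normalized to DMSO basal and 15 uM tetraoctylammonium bromide as full response.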

[10] = MultiTox-Fluor Cytotoxicity Assay - LYMP1-003 - Live Cells (AID 962);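 also: cells exposed to compound for 16 hours at 37 °C; 0% = DMSO only and full loss = 92 µM tetraoctylammonium bromide; cytotoxic hits lower the live-cell protease signal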
Procedure, shortened: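 LYMP1-003 lymphoblastoid cells, 2500/well in complete medium, treated 16 h at 37 C; live-cell protease cleavage of GF-AFC read by fluorescence (Ex/Em 405/510) after 60 min reagent; AC50 from Hill fits of concentration-response.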

[11] = Cell Viability - LYMP1-003 - Assay at 24 hr (AID 963);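 also: plate controls were DMSO only for no effect and tetraoctylammonium bromide positive control for full effect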
Procedure, shortened: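 Human lymphoblastoid LYMP1-003 cells, 2500/well, treated 24 h at 37 C in complete medium. Viability read as intracellular ATP by CellTiter-Glo luminescence after 30 min at room temperature; AC50 from Hill-equation fits of qHTS concentration-response.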

[12] = Cell Viability - LYMP1-003 - Assay at 40 hr (AID 964); also: % is scaled to controls: 0 for no effect and ±100 for the full control effect; nearly all actives have a fitted effect of over 60% in size
Procedure, shortened: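 LYMP1-003 human lymphoblastoid cells, 2500/well, preincubated 5 h at 37 C, then treated with compound for 40 h at 37 C. Intracellular ATP read by CellTiter-Glo luminescence after 30 min at room temperature; AC50 from Hill-equation fits.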

[13] = Cell Viability - LYMP2-003 (AID 965);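 also: cells exposed to compounds for 24 h before reading; 0% = DMSO only and full effect = 92 µM tetraoctylammonium bromide; nearly all actives have a fitted effect of over 50% in size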
Procedure, shortened: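 Seed 2500 lymphoblastoid cells/well; incubate 5 hr, 37 C; add compounds; incubate 24 hr, 37 C; add CellTiter-Glo, 30 min RT; read luminescence. AC50 from Hill fit.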

[14] = Cell Viability - LYMP2-004 (AID 966);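 also: plate controls were DMSO only for no effect and tetraoctylammonium bromide control for full effect; nearly all actives have a fitted effect of over 65% in size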
Procedure, shortened: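 Lymphoblastoid LYMP2-004 cells, 2500 per well, were preincubated for 5 hr and then treated with compound for 24 h at 37 C in complete medium. Viability was read as cellular ATP by CellTiter-Glo luminescence, and AC50 values were taken from Hill fits to concentration-response data.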

[15] = Cell Viability - LYMP2-005 (AID 967);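 also: plate controls were DMSO only for no effect and 92 µM tetraoctylammonium bromide control for full effect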
Procedure, shortened: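 Acute cytotoxicity is scored as a concentration-dependent drop in intracellular ATP in human lymphoblastoid LYMP2-005 cells after 24 h compound treatment. ATP is quantified by luciferase luminescence, and AC50 is derived by Hill-equation modelling.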

[16] = Cell Viability - LYMP2-009 (AID 968);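 also: 0% = DMSO alone and the full-kill end = tetraoctylammonium bromide at 92 µM; nearly all actives have a fitted effect of over 55% in size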
[17] = Cell Viability - LYMP2-011 (AID 969);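 also: 0% = DMSO only and full inhibition = 92 µM tetraoctylammonium bromide; nearly all actives have a fitted effect of over 60% in size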
Procedure, shortened: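 2500 cells/well in complete medium, compound-treated 24 h at 37 C. Viability read as intracellular ATP by CellTiter-Glo luminescence after 30 min at room temperature. AC50 from Hill fits of qHTS concentration-response data.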

[18] = Cell Viability - LYMP2-013 (AID 970);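 also: 0% = DMSO only and full inhibition = tetraoctylammonium bromide control; nearly all actives have a fitted effect of over 55% in size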
Procedure, shortened: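 Human lymphoblastoid LYMP2-013 cells, 2500/well, treated 24 h at 37 C in complete medium; viability as intracellular ATP by CellTiter-Glo luminescence after 30 min. AC50 from Hill fits of qHTS concentration-response.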

[19] = Cell Viability - LYMP2-015 (AID 971);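 also: 0% = DMSO only and full effect = 92 µM tetraoctylammonium bromide; nearly all actives have a fitted effect of over 55% in size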
Procedure, shortened: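 LYMP2-015 human lymphoblastoid cells (2500/well) in complete medium, compound-treated 24 h at 37 C; viability read as cellular ATP by CellTiter-Glo luminescence after 30 min at room temperature. AC50 from Hill-equation fits of qHTS concentration-response data.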

[20] = Cell Viability - LYMP2-017 (AID 972); also: % is scaled to controls: 0 for no effect and ±100 for the full control effect; nearly all actives have a fitted effect of over 55% in size
Procedure, shortened: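 LYMP2-017 human lymphoblastoid cells (2500/well) settled 5 hr at 37 C, then exposed to compound 24 hr at 37 C in complete medium. Viability taken as intracellular ATP by CellTiter-Glo luminescence after 30 min at RT; AC50 from Hill fits.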

[21] = Cell Viability - LYMP2-019 (AID 973)
Procedure, shortened: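 Human lymphoblastoid LYMP2-019 cells (2500/well) preincubated 5 h at 37 C, then treated 24 h at 37 C in complete medium. Viability by CellTiter-Glo ATP luminescence after 30 min at room temperature; AC50 from Hill fits.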

[22] = Cell Viability - LYMP2-023 (AID 975)
Procedure, shortened: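 LYMP2-023 human lymphoblastoid cells, 2500/well, preincubated 5 hr at 37 C, then compound-treated 24 hr at 37 C in complete medium. CellTiter-Glo luminescence (ATP) after 30 min at room temperature; AC50 from Hill-equation fits; tetraoctylammonium bromide positive control.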

[23] = Cell Viability - LYMP2-025 (AID 976);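 also: plate controls were DMSO only for no effect and tetraoctylammonium bromide control for full effect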
Procedure, shortened: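 Human lymphoblastoid LYMP2-025 cells, 2500/well, exposed 24 h at 37 C in complete medium in 1536-well qHTS. Viability as cellular ATP by CellTiter-Glo luminescence; AC50 from Hill fits of concentration-response data.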

Cytochrome P450 3A4 (Homo sapiens), sequence (P08684 whole entry, looked up): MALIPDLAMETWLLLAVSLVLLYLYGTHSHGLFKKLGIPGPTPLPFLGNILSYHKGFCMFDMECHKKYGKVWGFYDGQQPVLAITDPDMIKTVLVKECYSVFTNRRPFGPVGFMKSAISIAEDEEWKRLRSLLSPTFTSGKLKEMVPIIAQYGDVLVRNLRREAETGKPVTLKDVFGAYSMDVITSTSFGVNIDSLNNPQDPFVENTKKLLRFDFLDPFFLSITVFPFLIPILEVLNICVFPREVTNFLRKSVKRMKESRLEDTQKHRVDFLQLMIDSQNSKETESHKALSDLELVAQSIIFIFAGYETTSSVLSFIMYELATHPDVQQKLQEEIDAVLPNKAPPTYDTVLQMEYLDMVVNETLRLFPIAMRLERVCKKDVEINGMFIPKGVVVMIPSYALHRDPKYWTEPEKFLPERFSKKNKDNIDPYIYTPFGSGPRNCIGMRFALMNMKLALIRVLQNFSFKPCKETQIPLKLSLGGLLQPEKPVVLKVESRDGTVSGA

Clc1cc(Cl)c(-c2cc(Cl)c(Cl)cc2Cl)cc1Cl
inactive: caspase-3 activation [1] -3.51% [at 91.7 µM] | Potency [2] | Potency [3] | Potency [4] | Potency [5] | Potency [6] | outcome [7] | Potency [8] | Potency [9] | Potency [10] | Potency [11] | Potency [12] | Potency [13] | Potency [14] | Potency [15] | Potency [16] | Potency [17] | Potency [18] | Potency [19] | Potency [20] | Potency [21] | Potency [22] | Potency [23]
